Data as given in publication PMC5540273 (PLoS ONE, 2017).

How the values were obtained:
Settings in all cases: concentration: 1 μM, replicates: in singlicate; n = 1
MEK5 = tested on: T1, MEK5
T1 construct: gene MAP2K5

MEK6 = tested on: T2, MEK6
T2 construct: gene MAP2K6

MELK = tested on: MELK
MERTK = tested on: MERTK
MET = tested on: MET
MINK = tested on: T3, MINK
T3 construct: gene MINK1

MKK7 = tested on: MKK7
MKNK1 = tested on: MKNK1
MKNK2 = tested on: MKNK2
MLCK = tested on: T4, MLCK
T4 construct: gene MYLK3

MLK1 = tested on: T5, MLK1
T5 construct: gene MAP3K9

MLK2 = tested on: MLK2
MLK3 = tested on: MLK3
MRCKA = tested on: MRCKA
MRCKB = tested on: T6, MRCKB
T6 construct: gene CDC42BPB

MST1R = tested on: MST1R
MST1 = tested on: T7, MST1
T7 construct: gene STK4

MST2 = tested on: T8, MST2
T8 construct: gene STK3

MST3 = tested on: T9, MST3
T9 construct: gene STK24

MST4 = tested on: MST4
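Also: KINOMEscan kinase panel screen.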

Row | Compound | %Inh (MEK5) [%] | %Inh (MEK6) [%] | %Inh (MELK) [%] | %Inh (MERTK) [%] | %Inh (MET) [%] | %Inh (MINK) [%] | %Inh (MKK7) [%] | %Inh (MKNK1) [%] | %Inh (MKNK2) [%] | %Inh (MLCK) [%] | %Inh (MLK1) [%] | %Inh (MLK2) [%] | %Inh (MLK3) [%] | %Inh (MRCKA) [%] | %Inh (MRCKB) [%] | %Inh (MST1R) [%] | %Inh (MST1) [%] | %Inh (MST2) [%] | %Inh (MST3) [%] | %Inh (MST4) [%]
1 | CN(C)c1ncnc2nc[nH]c12 [SKF-31736] | 51 | 0 | 0 | 10 | 0 | 2 | 20 | 0 | 0 | 0 | 0 | 0 | 0 | 11 | 0 | 0 | 0 | 0 | 19 | 1
2 | Cc1ccc(-c2ccc3occ(-c4ccc(S(C)=O)cc4)c3c2)nn1 (centres unmarked) | 0 | 0 | 0 | 0 | 0 | 0 | 0 | 0 | 0 | 5 | 0 | 10 | 0 | 0 | 0 | 0 | 0 | 0 | 0 | 0
3 | Cn1cc(-c2ccc3c(c2)CCN3C(=O)Cc2cc(F)cc(F)c2F)c2c(N)ncnc21 [GSK2634140] | 98.9 | 0 | 12 | 38 | 68 | 21 | 0 | 5 | 1 | 11 | 38 | 0 | 54 | 0 | 0 | 43 | 85 | 42 | 4 | 0
4 | CSc1ccc(NC2=C(c3ccc(Cl)cc3)C(=O)NC2=O)cc1 [SB-317658] | 22 | 3 | 0 | 0 | 0 | 0 | 0 | 14 | 0 | 29 | 0 | 4 | 0 | 0 | 0 | 33 | 29 | 45 | 0 | 6
5 | CCOc1nccc(-c2c(-c3ccc(F)cc3)ncn2C2CCNCC2)n1 [SB-249175] | 26 | 18 | 0 | 18 | 0 | 49 | 7 | 57 | 46 | 2 | 3 | 14 | 15 | 0 | 26 | 0 | 0 | 0 | 13 | 11
6 | O=C(Nc1n[nH]c2nc(-c3cccc(O)c3)ccc12)C1CC1 [SB-711805] | 95.9 | 0 | 3 | 47 | 0 | 51 | 0 | 0 | 26 | 94.5 | 0 | 13 | 3 | 0 | 0 | 0 | 0 | 0 | 0 | 0
7 | Cc1ccc(O)cc1Nc1ccnc2cc(-c3ccc(CN4CCCCC4)o3)ccc12 [GW557777] | 97.9 | 15 | 0 | 13 | 0 | 38 | 0 | 0 | 0 | 0 | 2 | 0 | 2 | 0 | 0 | 5 | 0 | 0 | 17 | 0
8 | CCn1c(-c2nonc2N)nc2c(-c3ccccc3)ncc(OCCCN)c21.O=C(O)C(F)(F)F.O=C(O)C(F)(F)F [GSK260205] | 92.8 | 0 | 20 | 7 | 21 | 95.7 | 0 | 0 | 1 | 9 | 0 | 0 | 0 | 99.9 | 99.3 | 45 | 52 | 0 | 38 | 71
9 | Cc1ccc(NC(=O)c2cccc(N3CCCCC3)c2)cc1-c1ccc(C(=O)NCC2CC2)cc1 [GSK1917008] | 20 | 35 | 0 | 18 | 0 | 0 | 0 | 10 | 18 | 0 | 0 | 17 | 12 | 17 | 0 | 37 | 13 | 34 | 13 | 1
10 | Cc1nn2c(=O)cc(N3CCO[C@H](C)C3)nc2n1Cc1cccc(Cl)c1Cl [GSK2373693] | 19 | 0 | 2 | 17 | 0 | 0 | 0 | 0 | 19 | 0 | 0 | 5 | 9 | 0 | 60 | 0 | 20 | 0 | 0 | 0
